Measured values taken from PubChem BioAssay AID525 (The Scripps Research Institute Molecular Screening Center, 2006).
In all, about 65,000 compounds went through this assay and about 360 (0.55%) were called active. The sample as a whole holds a higher share of actives than the screen did. Values without a mark were called inactive.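 The calls were made as follows: active = inhibition above the mean inhibition of all tested compounds plus 3 SD (cut at about 48% in these data); inactive = the rest.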

What follows are compounds tested against Steroidogenic factor 1 (Homo sapiens) (UniProt Q13285) (assay: suppressors of SF-1 driven luciferase transcription – cell-based, CHO-K1, Gal4-SF-1 LBD, luciferase luminescence, primary screen (AID 525;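 also: 0% = SF-1 transfected cells with DMSO and 100% = mock-transfected cells lacking SF-1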)). Details: CHO-K1 Gal4-SF-1 LBD luciferase reporter; at 10 µM; hits give high values.
Steroidogenic factor 1 (Homo sapiens), sequence (Q13285 whole entry, looked up, the tested form may be a part): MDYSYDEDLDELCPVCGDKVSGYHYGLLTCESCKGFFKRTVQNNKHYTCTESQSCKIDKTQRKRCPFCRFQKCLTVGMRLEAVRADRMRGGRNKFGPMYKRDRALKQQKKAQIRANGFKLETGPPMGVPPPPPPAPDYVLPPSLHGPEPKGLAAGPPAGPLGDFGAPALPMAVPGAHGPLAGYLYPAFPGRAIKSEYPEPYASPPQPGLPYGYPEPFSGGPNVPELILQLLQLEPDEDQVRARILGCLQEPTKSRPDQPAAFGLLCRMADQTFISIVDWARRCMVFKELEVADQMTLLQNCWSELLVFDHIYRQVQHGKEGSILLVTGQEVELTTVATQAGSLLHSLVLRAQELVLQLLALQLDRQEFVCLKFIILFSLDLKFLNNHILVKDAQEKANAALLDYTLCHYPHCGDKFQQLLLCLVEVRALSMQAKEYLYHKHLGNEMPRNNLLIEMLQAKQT
`Fc1cc(F)c2nc(N3CCOCC3)sc2c1` showed an inhibition of -52.6%.
Compound `O=C(CSc1nnc2ccccn12)c1ccccc1` has an inhibition of -55.3%.
For `CCOC(=O)N1CCN(C(=O)C2CCN(c3ncnc4c3sc3cccc(F)c34)CC2)CC1`, the inhibition was 55.2% (active).
Work on `CCOc1cccc(C(=O)Nc2cccnc2)c1` yielded an inhibition of -6.7%.
In the case of `C=CCn1c(=O)c2ccccc2n2c(SCC(=O)N3CCCc4ccccc43)nnc12`, the inhibition is reported as 8.4%.
`COc1ccccc1-c1cc(C(=O)N2CCCCC2)no1` gave an inhibition of -82.1%.
`CC(C)(C)n1nc2c(c1NC(=O)c1ccc(S(=O)(=O)N3CCCC3)cc1)CS(=O)C2` (stereo not drawn) gave an inhibition of 6.6%.
`C/C(=C\c1ccco1)C1Nc2cccc3cccc(c23)N1` showed an inhibition of 1.5%.
`COc1ccc(CCNC(=O)CSc2nc(C)nc3c2oc2ccccc23)cc1OC` gave an inhibition of -27.3%.
`O=C(NCc1ccco1)c1cc2sccc2n1Cc1ccc(F)cc1` gave an inhibition of 11%.
For `COc1ccc(-c2noc(-c3cccc(OC)c3OC)n2)cc1OC`, the inhibition was -100%.
`CCC(=O)Nc1ccc2c(c1)nc(CCN1CCN(C)CC1)n2C` showed an inhibition of 2.6%.
`Cc1csc(NC(=O)C2CCCN2C(=O)OCC(C)C)n1` (stereo not drawn) showed an inhibition of 5.9%.
`COc1cc(C2C3C(=O)N(c4ccccc4)C(=O)C3ON2c2ccccc2)ccc1O` (stereo not drawn) was tested, and the inhibition was -51.7%.
`CCc1nnc(NC(=O)c2cccs2)s1` gave an inhibition of -50%.
Work on `COCc1[nH]nc2c1C(C1C=CCCC1)C(C#N)=C(N)O2` (stereo not drawn) yielded an inhibition of -8%.
For `CC(=O)c1cc(C#N)c(SCC(=O)C(C)(C)C)nc1C`, the inhibition was -57.1%.
For `CN(Cc1ccccc1)Cc1ccccc1F`, the inhibition was 9.2%.
Work on `Cc1ccc(Cc2nc(-c3cccc(C)c3)no2)cc1` yielded an inhibition of -53.9%.
With `CCCOc1ccc(/C(O)=C2/C(=O)C(=O)N(CCN(C)C)C2c2ccc(OC)c(OC)c2)cc1` (stereo not drawn) the inhibition was -2.4%.
`O=C(COc1ccc(Cl)cc1)Nc1ccccc1CO` was tested, and the inhibition was -29%.
In the case of `COc1cccc(N(CC(=O)NC2CCCC2)C(=O)Cn2nnc(-c3ccc(C)cc3)n2)c1`, the inhibition is reported as -13.3%.
`O=C(Nc1ccccc1C(F)(F)F)c1cc(-c2ccc(O)cc2)on1` was tested, and the inhibition was -64.4%.
`C=CCNC(=O)CCCOc1cccc(C)c1` showed an inhibition of -11.2%.
With `Cc1cc2nc(-c3ccc(NC(=O)c4cccnc4)cc3)oc2cc1C` the inhibition was -54.8%.
In the case of `Cc1ccsc1C(=O)OCC(=O)c1cc(C)n(CC2CCCO2)c1C` (stereo not drawn), the inhibition is reported as 80.5% (active).
Compound `Clc1cccc(Cl)c1Cn1nnc(-c2cccs2)n1` has an inhibition of -50.8%.
With `COC(=O)c1ccc(NCC(=O)c2ccccc2)cc1` the inhibition was -68.7%.
For `Cc1ccc(-n2c(SCC(=O)Nc3ccc4c(c3)OCO4)nnc2-c2ccoc2C)cc1`, the inhibition was 1%.
With `COc1ccc(-c2cn3ccsc3n2)cc1` the inhibition was -53.3%.
With `Fc1ccc2[nH]c3c(N4CCN(Cc5ccc6c(c5)OCO6)CC4)ncnc3c2c1` the inhibition was 83.3% (active).
`CCC(=O)N1CCN=C1SCc1ccc(F)cc1` gave an inhibition of -14.3%.
For `CC12CN(Cc3ccccc3)CC(C)(CN(Cc3ccccc3)C1)C2=NO`, the inhibition was 25.5%.
In the case of `O=C(Oc1ccc(-c2nc(-c3ccccn3)no2)cc1)c1ccccc1`, the inhibition is reported as 49.6% (active).
For `COc1ccccc1N1CC(O)=C(c2nc3ccccc3s2)C1=N`, the inhibition was -13.3%.
Work on `O=C(Nc1ccc(NC(=O)c2cccs2)cn1)c1ccco1` yielded an inhibition of -73.3%.
`COc1ccc(OCCCC(=O)Nc2nnc(C3CCCO3)s2)cc1` (stereo not drawn) showed an inhibition of -1.2%.
For `CCOC(=O)C1=C(C)N=c2s/c(=C\C(=O)OC)c(=O)n2C1c1ccc(OC)cc1` (stereo not drawn), the inhibition was -6.9%.
`O=C(c1cnn2ccccc12)N1CCc2ccccc21` showed an inhibition of -111%.
For `COc1ccc(N2CCN(C(=O)CSc3ncnc4c3cnn4-c3ccc(OC)cc3)CC2)cc1`, the inhibition was -9%.
In the case of `COc1ccc(OC)c(CNC(=O)C2CCCN(c3nc4ccccc4o3)C2)c1` (stereo not drawn), the inhibition is reported as 9.1%.
`COC(=O)Cn1cc(C(=O)c2cccs2)c2ccccc21` gave an inhibition of 2.8%.
In the case of `CC1CSc2nnc(CCc3ccccc3)n21` (stereo not drawn), the inhibition is reported as 3.6%.
Compound `Cc1cnc(NC(=O)CSc2nnc(-c3ccccc3)n2Cc2ccccc2)s1` has an inhibition of 13.7%.
Compound `O=C(NCCc1ccc(Cl)cc1)C1CC(=O)N(C2CCCCC2)C1` (stereo not drawn) has an inhibition of -13.3%.
In the case of `CSCC[C@H](NC(=O)NCCc1ccc(F)cc1)C(=O)O`, the inhibition is reported as -3.2%.
For `Cn1c(=O)c2cn(-c3cccc4ccccc34)cc2n(C)c1=O`, the inhibition was -21.5%.
With `COc1ccc(Nc2cc(C)nc(-n3nc(C)cc3C)n2)cc1` the inhibition was 53.7% (active).
